Bioassay records (PubChem BioAssay)
FUS yeast rescue: qHTS for Suppressors of FUS Proteinopathy: Primary screen using FUS-linked yeast assay; S. cerevisiae FUS-expressing, growth rescue, OD600, 24 h; Potency, µM (titrated, usually from 76.6 µM), actives largely listed as activators; hit rate 0.24% among 390,000; AID 1347120, 2019; note: nearly all actives have a fitted effect of over 55% in size
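Restored growth of FUS-toxic S. cerevisiae, read as 600 nm absorbance after 24 h at 30C in galactose medium (starting OD 0.005). Controls CP55940 and DMSO.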
aSyn yeast inh: qHTS of alpha-syn Inhibitors; hit rate 0.14% among 370,000; Potency, µM (doses to about 46.1 µM), actives largely listed as activators; Yeast expressing alpha-synuclein, growth rescue, BacTiter-Glo, 24 h; AID 652106, 2013; note: nearly all actives have a fitted effect of over 65% in size
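Galactose-induced alpha-syn yeast (OD600=0.02, raffinose-pregrown) + pinned cpd, 24 hr, 30 deg C; growth by BacTiter-Glo luminescence. Growth restoration scores as activation.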
TDP43 rescue: qHTS of TDP-43 Inhibitors. Potency, µM (top dose mostly 46.1 µM), actives largely listed as activators. hit rate 1.8% among 410,000. TDP-43 expressing yeast growth rescue, BacTiter-Glo, 24 h; note: nearly all actives have a fitted effect of over 50% in size
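In this qHTS, compounds that restore growth of yeast expressing TDP-43 appear as activators. Cells (OD600=0.02, galactose medium, raffinose-pregrown) are incubated with compound 24 hr at 30 deg C and growth is quantified by BacTiter-Glo.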
Abeta yeast res: qHTS for compounds that reverse cellular toxicity of Amyloid beta (A-beta) peptide in yeast: Primary Screen; yeast expressing A-beta42, growth rescue, OD600, 48 h; response scale: 0% DMSO, 100% iron-clioquinol control; Potency, µM (highest dose often 46.1 µM), most hits filed as activators; hit rate 0.063% among 410,000; AID 1347071, 2019; note: nearly all actives have a fitted effect of over 55% in size
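Yeast A-beta toxicity model in growth medium with pinned compounds, 48 h at 30 C; growth read as absorbance at 600 nm. Normalized to FeCl3/clioquinol equimolar mix (positive) and DMSO (negative).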
Large screens that a line does not name were inactive. The list is not random: actives were taken first. Their share in the collection is about 2.1%. Calls come from the whole dose curve; as a rule, active = well fitted curve in the direction sought with a large enough effect; inconclusive = small, poorly fitted or top-dose-only effect, or another doubt; inactive = no such curve, though single readings can be large; an effect the other way counts as inactive or inconclusive.

COc1ccc(NC(=O)N(C)C[C@H]2Oc3c(NC(=O)c4ccncc4)cccc3C(=O)N([C@H](C)CO)C[C@@H]2C)cc1	none
COc1ccc(-c2ccc(NS(=O)(=O)c3cc(C)c(C)cc3C)cc2)nn1	FUS yeast rescue inconclusive, TDP43 rescue 18µM (no result: aSyn yeast inh)
Cc1ccc(S(=O)(=O)Nc2ccc3ccccc3c2)cc1	aSyn yeast inh inconclusive (no result: FUS yeast rescue)
Clc1nc(NCc2cccs2)c2[nH]cnc2n1	none (no result: FUS yeast rescue, TDP43 rescue, Abeta yeast res)
ON=C1c2ccccc2-c2ccc(Br)cc21	TDP43 rescue 3.2µM (no result: FUS yeast rescue)
COc1cc2sc(-c3ccccc3OC)c(-c3ccc(O)cc3)c2cc1OC	TDP43 rescue 16µM
CC(C)(O)c1[nH]c2ccc(C(F)(F)F)cc2c1C(C)(C)O	TDP43 rescue 14.1µM, Abeta yeast res inconclusive
Cc1cc(C)cc(NC(=O)COC(=O)CCC2CCCC2)c1	TDP43 rescue 12.6µM
COc1ccc(C(C)(O)c2nc(/C=C/c3ccccc3)cs2)cc1 (stereo not given)	aSyn yeast inh inconclusive, TDP43 rescue 35µM, Abeta yeast res inconclusive
O=C1CCCN1CCCNS(=O)(=O)c1ccccc1	aSyn yeast inh inconclusive, TDP43 rescue 1.12µM
CS(=O)(=O)c1ccccc1COC(=O)Nc1ccc(Cl)cc1	TDP43 rescue 13µM
CS(=O)(=O)c1ccc(C(=O)OCC(=O)NCC2CCCO2)cc1[N+](=O)[O-] (stereo not given)	none (no result: FUS yeast rescue, TDP43 rescue, Abeta yeast res)
COc1cccc(-n2c(C)nc3c(cnn3-c3ccc(C)c(C)c3)c2=O)c1	TDP43 rescue 22µM (no result: aSyn yeast inh)
COc1ccc(C=Nn2c(-c3ccc(F)cc3)n[nH]c2=S)cc1OCc1ccccc1	none (no result: aSyn yeast inh, TDP43 rescue, Abeta yeast res)
O=S(Cc1ccc(Br)cc1)Cc1nnc(SCc2ccc(Cl)cc2)n1-c1ccccc1 (stereo not given)	aSyn yeast inh inconclusive, TDP43 rescue 6.31µM (no result: FUS yeast rescue)
Cc1ccc(Nc2ncc(C(=O)N3CCN(c4ccc(F)cc4)CC3)c3ccccc23)cc1Cl	TDP43 rescue 13µM (no result: aSyn yeast inh)
Cc1ccc(C(=O)Nc2nnc(SCc3cc(=O)n4ccc(C)cc4n3)s2)cc1	none (no result: aSyn yeast inh)
COc1cc(Nc2nc(-c3ccccc3)c3cc(C)ccc3n2)cc(OC)c1OC	TDP43 rescue 20µM
COc1cccc(C2=C(C(C)=O)Sc3nncn3N2C(C)=O)c1	TDP43 rescue 35µM (no result: aSyn yeast inh)
COc1cccc(-c2cc3nc(-c4ccccc4)cc(N4CCC5(CC4)OCCO5)n3n2)c1	TDP43 rescue 16µM
COc1ccc(C(=O)Oc2ccc(/C=N/O)cc2)cc1	TDP43 rescue 10µM (no result: aSyn yeast inh)
Cc1c(C=O)ccc(N(C)C)c1C	none (no result: FUS yeast rescue, TDP43 rescue, Abeta yeast res)
Cc1ccc(NC(=O)COc2cccc3c2OC(C)(C)C3)c(O)c1	TDP43 rescue 11µM (no result: FUS yeast rescue)
Cn1ccc(NC(=O)Nc2ccc(Cl)cc2Cl)n1	TDP43 rescue 14.1µM
O=C1CCC/C1=C/Nc1ccc2c(c1)OCO2	none (no result: aSyn yeast inh)
CC(=O)NC(c1ccccc1)c1nc(-c2cccs2)cs1 (stereo not given)	TDP43 rescue 15.8µM
CN(C(=O)c1ccc(COc2ccccc2Cl)o1)c1ccccc1	TDP43 rescue 10µM
C[C@H](CO)N1C[C@H](C)[C@@H](CN(C)S(=O)(=O)c2cccs2)Oc2c(NC(=O)NC3CCCCC3)cccc2C1=O	FUS yeast rescue 14µM
CCn1c(/C=C/c2ccccc2)nc2ccccc2c1=O	TDP43 rescue 35.5µM
CCc1cccc2sc(N3CCN(C(=O)C4CC4)CC3)nc12	TDP43 rescue 11µM (no result: aSyn yeast inh)
CC1=CC(C)(C)NC(=S)N1C(C)c1ccccc1 (stereo not given)	Abeta yeast res 10µM
COc1ccc2oc(-c3ccccc3)c(C(=O)O)c2c1	none
O=C(C#Cc1ccccc1)c1ccc([N+](=O)[O-])cc1	TDP43 rescue 11µM
CSc1nnc2c(n1)c(C)nn2-c1cccc(C)c1	TDP43 rescue 12.6µM
COc1ccc(NC(=O)C(Cl)=C(Cl)Cl)cn1	TDP43 rescue 13µM
CC(=O)C1(O)C(C)CC2C3CC=C4CC(O)CCC4(C)C3CCC21C (stereo not given)	none
CCOc1ccc2cc(C#N)c(SCC(=O)OCc3ccccc3)nc2c1	none (no result: FUS yeast rescue, TDP43 rescue, Abeta yeast res)
O=C(NC(=S)Nc1ccccc1Br)C1CC1	TDP43 rescue 13µM
O=C(Nc1ccccc1)c1cc(C2CCCCN2C(=O)CCCc2ccccc2)on1 (stereo not given)	FUS yeast rescue inconclusive
COc1ccc(Nc2cccccc2=O)cc1	TDP43 rescue 11µM
Cc1cccc(S(=O)(=O)c2c(N)n(Cc3ccco3)c3nc4ccccc4nc23)c1	none (no result: FUS yeast rescue)
CN(C)Cc1c(C(C)(C)O)[nH]c2ccc(C(F)(F)F)cc12	none
NC(=O)c1ccsc1NC(=O)CSc1n[nH]c(N)n1	none
CN(C)c1cccc(NC(=O)C2Cc3c(-c4ccc(Cl)cc4)ccnc3O2)c1 (stereo not given)	FUS yeast rescue inconclusive, TDP43 rescue inconclusive
COc1cc(/C=C/C(=O)c2ccc(C)c([N+](=O)[O-])c2)cc(OC)c1O	none (no result: FUS yeast rescue)
N/C(=N\OC(=O)c1ccc(Cl)cc1Cl)c1ccncc1	none
COc1cccc(-c2nnc3sc(C4CCCCC4)nn23)c1	TDP43 rescue inconclusive
c1ccc(-c2nc(SCC3CCCCO3)n[nH]2)cc1 (stereo not given)	none (no result: FUS yeast rescue, TDP43 rescue, Abeta yeast res)
COc1ccccc1NC(=O)c1c(C)cc(C)nc1SCC(=O)Nc1ccc(C)cc1	FUS yeast rescue inconclusive, TDP43 rescue 18µM (no result: aSyn yeast inh)
CCCCN=Cc1sc2ccc(OCC)cc2c1O	TDP43 rescue 15.8µM
Cc1cc(NC(=O)c2ccccc2-c2ccccc2)ccc1Br	Abeta yeast res 13µM
C=CCn1c(C)cc(C(=O)CSc2nnc(NCc3ccccc3)s2)c1C	TDP43 rescue 11.2µM, Abeta yeast res inconclusive
O=C(c1ccco1)N1N=C(c2ccccc2O)CC1c1cccs1 (stereo not given)	TDP43 rescue 35.5µM
COc1ccc(N2C(=O)CC(SCC(=O)O)C2=O)cc1 (stereo not given)	none
O=C(c1ccc(-c2ccc([N+](=O)[O-])cc2)o1)N1CCCC(C(F)(F)F)C1 (stereo not given)	FUS yeast rescue inconclusive, TDP43 rescue 35µM
CSc1ccc(C2=CC(=O)C[C@H](c3ccc(F)cc3)C2)cc1	TDP43 rescue 22µM
COc1cc(Cl)c(C)cc1NC(=O)c1cnn(-c2ccc(F)cc2F)c1C1CCN(C(=O)OC(C)(C)C)CC1	none (no result: aSyn yeast inh)
CCNC(=O)c1cccc(NC(=O)c2cc(C3CC3)nc3c2cnn3C(C)C)c1	none
COc1ccc(-c2nc3ccc(Cl)cn3c2Cc2ccccc2)cc1OC	none
COC(=O)c1ccc(OCC2c3cc(OC)c(OC)cc3CCN2C(=O)c2ccccc2C)cc1 (stereo not given)	FUS yeast rescue inconclusive, TDP43 rescue inconclusive
Cc1ccc(S(=O)(=O)N2C[C@H]3[C@H]4C(=O)N(Cc5ccccc5)C(=O)[C@H]4CC(=O)[C@H]3[C@@H]2c2ccccc2Cl)cc1	none
COc1cc(/C=C2\C=Cc3ccccc32)cc(OC)c1OC	none (no result: FUS yeast rescue, TDP43 rescue, Abeta yeast res)
